Laboratory results reported in PubChem BioAssay AID651823 (Broad Institute, 2012).
The other results are listed elsewhere or left out. The source made the active and inactive calls. No stated cut-off is given here; in the data, active means max delta Tm above about 0.48 degrees C; inactive means the rest.

molecular target: Kelch-like ECH-associated protein 1 (Homo sapiens) (UniProt Q14145); experiment: Keap1 Kelch domain binders by thermal stabilisation, dose response, biophysical, thermal shift, RT-PCR instrument, cherry-pick (AID 651823); conditions: hits give high values; at 50 µM unless noted
Sequence (Q14145 whole entry, looked up, the tested form may be a part): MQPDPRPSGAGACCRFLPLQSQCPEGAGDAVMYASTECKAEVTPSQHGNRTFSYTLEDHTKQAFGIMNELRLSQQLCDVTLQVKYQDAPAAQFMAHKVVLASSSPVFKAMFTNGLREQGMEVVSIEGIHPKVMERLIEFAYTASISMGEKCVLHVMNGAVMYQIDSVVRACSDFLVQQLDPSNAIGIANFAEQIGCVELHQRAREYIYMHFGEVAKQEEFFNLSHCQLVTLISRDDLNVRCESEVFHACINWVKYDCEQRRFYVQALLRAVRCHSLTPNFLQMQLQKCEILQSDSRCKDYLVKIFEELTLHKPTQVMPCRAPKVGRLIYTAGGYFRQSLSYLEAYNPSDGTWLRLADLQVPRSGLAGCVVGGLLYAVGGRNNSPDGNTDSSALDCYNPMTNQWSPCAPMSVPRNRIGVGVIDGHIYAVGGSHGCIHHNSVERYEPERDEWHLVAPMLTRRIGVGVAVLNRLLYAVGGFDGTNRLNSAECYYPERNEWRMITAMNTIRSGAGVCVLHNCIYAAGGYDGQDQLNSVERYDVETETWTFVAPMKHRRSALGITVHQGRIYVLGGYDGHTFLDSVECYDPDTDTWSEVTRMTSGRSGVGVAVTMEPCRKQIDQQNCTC

Row | SMILES | max delta Tm
1 | CCCC1OC23CCCCC2C(C#N)(C#N)C1(C#N)C(=N)O3 (stereo not drawn) | -0.1 °C [at 0.38 µM] (inactive)
2 | O=C(O)CC(Cn1cnnn1)c1ccccc1 (stereo not drawn) | -0.14 °C [at 3 µM] (inactive)
3 | COC(=O)C[n+]1cccc2ccccc21 | -0.13 °C (inactive)
4 | O=C(CCc1ccccc1)NNc1ccc(F)cc1 | -0.17 °C [at 0.8 µM] (inactive)
5 | COc1cc(OC)c(S(=O)(=O)Nc2ccccc2C(=O)O)cc1S(=O)(=O)Nc1ccccc1C(=O)O | 0.77 °C (active)
6 | Cc1cccc(NS(=O)(=O)c2ccc(C)c(C(=O)NCC(c3ccccc3)N(C)C)c2)c1 (stereo not drawn) | -0.11 °C [at 0.8 µM] (inactive)
7 | Nc1ccc2nc3c(=O)[nH]c(=S)[nH]c3nc2c1 | 0.14 °C (inactive)
8 | CC1(C)CC(=O)C(N=Nc2c(F)cccc2F)=C(O)C1 | -0.12 °C [at 6 µM] (inactive)
9 | COc1ccc(Nc2nc(-c3cccnc3)nc3ccccc23)cn1 | -0.21 °C [at 1.6 µM] (inactive)
10 | CCN1/C(=C\c2ccc3ccccc3[n+]2CC)Sc2cc(C)ccc21 | -0.01 °C [at 26 µM] (inactive)
11 | CCCN(CCC)C(=O)C1c2ccccc2Oc2ccccc21 | -0.08 °C [at 0.38 µM] (inactive)
12 | O=C(Nc1ccccn1)C1CCN(S(=O)(=O)c2ccc3c(c2)OCCO3)CC1 | -0.17 °C [at 0.38 µM] (inactive)
13 | CN1C(=O)c2cccc3c(N)ccc(c23)C1=O | 0 °C [at 26 µM] (inactive)
14 | CN(CCOc1ccc(CC2SC(=O)NC2=O)cc1)c1ccccn1 (stereo not drawn) | -0.09 °C [at 0.8 µM] (inactive)
15 | O=C1CC(Cc2ccc(Cl)cc2)C(=O)N1c1cc(Cl)ccn1 (stereo not drawn) | -0.06 °C [at 0.38 µM] (inactive)
16 | O=C(NCCOCc1ccc(Cl)cc1)c1ncn[nH]1 | -0.19 °C (inactive)
17 | CCCC(=O)Nc1ccc(C(=O)NCCCn2ccnc2)cc1 | -0.11 °C (inactive)
18 | COc1ccc(C2c3ccc(O)cc3Oc3ncn(CCCO)c(=N)c32)cc1OC (stereo not drawn) | -0.15 °C [at 6 µM] (inactive)
